# Screen size: about 5,500 compounds; about 2,000 (36%) were called active. About 18% were inconclusive and are not listed. The list shows a part of the results. Unmarked numbers belong to inactive results. Cut-off read from the data, not from the text of the source: active = normalized growth mostly below about 0.91 (no sharp cut-off); inconclusive = no clear call, values can overlap the other calls; inactive = mostly above about 0.92.
# Assay: chemical genetic growth profiling, strain panel (AID 1159580);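 note: tested at 20 µM; growth read once vehicle control cultures reached saturation at 30 °C; 1 = growth at the plate median or of vehicle wells; lower values mean less growth of the strain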
# Settings: growth OD
# [1] = S. cerevisiae deletion strains, locus YDR150W, strain NUM1, stronger effect = lower value
# [2] = S. cerevisiae deletion strains, locus YGR229C, strain SMI1, stronger effect = lower value
# [3] = S. cerevisiae deletion strains, locus YJR075W, strain HOC1, stronger effect = lower value
# [4] = S. cerevisiae deletion strains, locus YMR263W, strain SAP30, stronger effect = lower value
# [5] = S. cerevisiae deletion strains, locus YNL153C, strain GIM3, stronger effect = lower value
# [6] = S. cerevisiae deletion strains, locus YNL322C, strain KRE1, stronger effect = lower value
# [7] = S. cerevisiae deletion strains, locus YPL055C, strain LGE1, stronger effect = lower value
# [8] = S. cerevisiae deletion strains, locus YPL241C, strain CIN2, stronger effect = lower value
structure (smiles),measurement,setting,value
CCCCCCCCCCCCCCCC(=O)OC(CC(=O)O)C[N+](C)(C)C (configuration not stated),normalized growth,"S. cerevisiae deletion strains, locus YAL040C, strain CLN3, stronger effect = lower value",1.07
same,normalized growth,"S. cerevisiae deletion strains, locus YCL061C, strain MRC1 (second series), stronger effect = lower value",0.492 (active)
same,normalized growth,[1],0.56 (active)
same,normalized growth,"S. cerevisiae deletion strains, locus YDR363W, strain ESC2, stronger effect = lower value",0.784 (active)
same,normalized growth,"S. cerevisiae deletion strains, locus YER002W, strain NOP16, stronger effect = lower value",0.424 (active)
same,normalized growth,[2],0.0686 (active)
same,normalized growth,[3],0.724 (active)
same,normalized growth,[4],0.584 (active)
same,normalized growth,[5],0.0876 (active)
same,normalized growth,"S. cerevisiae deletion strains, locus YNL175C, strain NOP13, stronger effect = lower value",0.0754 (active)
same,normalized growth,"S. cerevisiae deletion strains, locus YNL197C, strain WHI3, stronger effect = lower value",0.0681 (active)
same,normalized growth,"S. cerevisiae deletion strains, locus YNL224C, strain SQS1, stronger effect = lower value",0.0761 (active)
same,normalized growth,[6],0.354 (active)
same,normalized growth,"S. cerevisiae deletion strains, locus YOR083W, strain WHI5 (second series), stronger effect = lower value",0.0749 (active)
same,normalized growth,[7],0.383 (active)
same,normalized growth,[8],0.976
COc1ccc2c3c1OC1C(O)CC=C4C(C2)N(C)CCC431 (configuration not stated),normalized growth,"S. cerevisiae deletion strains, locus YAL013W, strain DEP1, stronger effect = lower value",0.994
same,normalized growth,"S. cerevisiae deletion strains, locus YBR021W, strain FUR4, stronger effect = lower value",1.01
same,normalized growth,"S. cerevisiae deletion strains, locus YBR229C, strain ROT2, stronger effect = lower value",1.01
same,normalized growth,"S. cerevisiae deletion strains, locus YCL029C, strain bik1, stronger effect = lower value",1.03
same,normalized growth,"S. cerevisiae deletion strains, locus YDL035C, strain GPR1, stronger effect = lower value",1.01
same,normalized growth,"S. cerevisiae deletion strains, locus YDL074C, strain BRE1, stronger effect = lower value",1.04
same,normalized growth,"S. cerevisiae deletion strains, locus YDL101C, strain DUN1, stronger effect = lower value",1.03
same,normalized growth,"S. cerevisiae deletion strains, locus YDL134C, strain PPH21, stronger effect = lower value",1.01
same,normalized growth,"S. cerevisiae deletion strains, locus YDL185W, strain tfp1, stronger effect = lower value",1.02
same,normalized growth,"S. cerevisiae deletion strains, locus YDL192W, strain arf1, stronger effect = lower value",1.02
same,normalized growth,"S. cerevisiae deletion strains, locus YDR101C, strain arx1, stronger effect = lower value",1
same,normalized growth,[1],1.02
same,normalized growth,"S. cerevisiae deletion strains, locus YDR162C, strain NBP2, stronger effect = lower value",1.01
same,normalized growth,"S. cerevisiae deletion strains, locus YDR318W, strain mcm21, stronger effect = lower value",1.02
same,normalized growth,"S. cerevisiae deletion strains, locus YDR388W, stronger effect = lower value",1
same,normalized growth,"S. cerevisiae deletion strains, locus YDR502C, strain sam2, stronger effect = lower value",1.01
same,normalized growth,"S. cerevisiae deletion strains, locus YEL061C, strain CIN8, stronger effect = lower value",1.01
same,normalized growth,"S. cerevisiae deletion strains, locus YER110C, stronger effect = lower value",1.02
same,normalized growth,"S. cerevisiae deletion strains, locus YER155C, strain BEM2, stronger effect = lower value",0.996
same,normalized growth,"S. cerevisiae deletion strains, locus YER167W, strain BCK2, stronger effect = lower value",1.03
same,normalized growth,"S. cerevisiae deletion strains, locus YGL078C, strain dbp3, stronger effect = lower value",1.01
same,normalized growth,"S. cerevisiae deletion strains, locus YGL086W, strain mad1, stronger effect = lower value",1.02
same,normalized growth,"S. cerevisiae deletion strains, locus YGL248W, strain PDE1, stronger effect = lower value",1.02
same,normalized growth,"S. cerevisiae deletion strains, locus YGR078C, strain PAC10, stronger effect = lower value",1.03
same,normalized growth,"S. cerevisiae deletion strains, locus YGR135W, strain pre9, stronger effect = lower value",1.01
same,normalized growth,[2],0.993
same,normalized growth,"S. cerevisiae deletion strains, locus YGR252W, strain gcn5, stronger effect = lower value",1.02
same,normalized growth,"S. cerevisiae deletion strains, locus YHR030C, strain SLT2, stronger effect = lower value",1.01
same,normalized growth,"S. cerevisiae deletion strains, locus YHR079C, strain IRE1 (second series), stronger effect = lower value",1.02
same,normalized growth,"S. cerevisiae deletion strains, locus YHR094C, strain hxt1, stronger effect = lower value",1.01
same,normalized growth,"S. cerevisiae deletion strains, locus YHR129C, strain ARP1, stronger effect = lower value",1.01
same,normalized growth,"S. cerevisiae deletion strains, locus YHR200W, strain rpn10, stronger effect = lower value",1.01
same,normalized growth,"S. cerevisiae deletion strains, locus YIL066C, strain RNR3, stronger effect = lower value",1.01
same,normalized growth,"S. cerevisiae deletion strains, locus YIL073C, strain SPO22, stronger effect = lower value",1.1
same,normalized growth,"S. cerevisiae deletion strains, locus YIL125W, strain kgd1, stronger effect = lower value",1.01
same,normalized growth,"S. cerevisiae deletion strains, locus YIR030C, strain dcg1, stronger effect = lower value",1.02
same,normalized growth,"S. cerevisiae deletion strains, locus YJL095W, strain BCK1, stronger effect = lower value",1.03
same,normalized growth,"S. cerevisiae deletion strains, locus YJL134W, strain LCB3, stronger effect = lower value",1.01
same,normalized growth,"S. cerevisiae deletion strains, locus YJL168C, strain set2, stronger effect = lower value",1.02
same,normalized growth,"S. cerevisiae deletion strains, locus YJL187C, strain SWE1 (second series), stronger effect = lower value",1.02
same,normalized growth,"S. cerevisiae deletion strains, locus YJR043C, strain POL32, stronger effect = lower value",1.03
same,normalized growth,[3],1.02
same,normalized growth,"S. cerevisiae deletion strains, locus YKL009W, strain mrt4, stronger effect = lower value",1.03
same,normalized growth,"S. cerevisiae deletion strains, locus YKL068W, stronger effect = lower value",1.01
same,normalized growth,"S. cerevisiae deletion strains, locus YKL085W, strain MDH1 (second series), stronger effect = lower value",1.01
same,normalized growth,"S. cerevisiae deletion strains, locus YKL085W, strain MDH1, stronger effect = lower value",1.01
same,normalized growth,"S. cerevisiae deletion strains, locus YKL190W, strain CNB1, stronger effect = lower value",1.01
same,normalized growth,"S. cerevisiae deletion strains, locus YKR001C, strain vps1, stronger effect = lower value",1.03
same,normalized growth,"S. cerevisiae deletion strains, locus YLR039C, strain RIC1, stronger effect = lower value",1.04
same,normalized growth,"S. cerevisiae deletion strains, locus YLR058C, strain SHM2, stronger effect = lower value",1.02
same,normalized growth,"S. cerevisiae deletion strains, locus YLR102C, strain apc9, stronger effect = lower value",1.01
same,normalized growth,"S. cerevisiae deletion strains, locus YLR262C, strain YPT6, stronger effect = lower value",1.05
same,normalized growth,"S. cerevisiae deletion strains, locus YLR268W, strain sec22, stronger effect = lower value",1.02
same,normalized growth,"S. cerevisiae deletion strains, locus YLR330W, strain CHS5, stronger effect = lower value",1.01
same,normalized growth,"S. cerevisiae deletion strains, locus YLR342W, strain FKS1 (second series), stronger effect = lower value",1.02
same,normalized growth,"S. cerevisiae deletion strains, locus YLR371W, strain rom2, stronger effect = lower value",1.01
same,normalized growth,"S. cerevisiae deletion strains, locus YLR418C, strain cdc73, stronger effect = lower value",1.02
same,normalized growth,"S. cerevisiae deletion strains, locus YML016C, strain PPZ1, stronger effect = lower value",1.02
same,normalized growth,"S. cerevisiae deletion strains, locus YML032C, strain rad52, stronger effect = lower value",1.02
same,normalized growth,"S. cerevisiae deletion strains, locus YML124C, strain tub3, stronger effect = lower value",1.02
same,normalized growth,"S. cerevisiae deletion strains, locus YMR078C, strain ctf18, stronger effect = lower value",1.03
same,normalized growth,"S. cerevisiae deletion strains, locus YMR223W, strain ubp8, stronger effect = lower value",1.03
same,normalized growth,[4],1.02
same,normalized growth,"S. cerevisiae deletion strains, locus YMR307W, strain GAS1, stronger effect = lower value",0.962
same,normalized growth,"S. cerevisiae deletion strains, locus YNL067W, strain RPL9B, stronger effect = lower value",1.03
same,normalized growth,"S. cerevisiae deletion strains, locus YNL128W, strain TEP1, stronger effect = lower value",1.02
same,normalized growth,[5],1.02
same,normalized growth,"S. cerevisiae deletion strains, locus YNL233W, strain BNI4, stronger effect = lower value",1.02
same,normalized growth,"S. cerevisiae deletion strains, locus YNL250W, strain rad50, stronger effect = lower value",1.03
same,normalized growth,"S. cerevisiae deletion strains, locus YNL271C, strain bni1, stronger effect = lower value",1.01
same,normalized growth,"S. cerevisiae deletion strains, locus YNL298W, strain CLA4, stronger effect = lower value",1.03
same,normalized growth,"S. cerevisiae deletion strains, locus YNL307C, strain MCK1, stronger effect = lower value",1.02
same,normalized growth,[6],1.01
same,normalized growth,"S. cerevisiae deletion strains, locus YNR052C, strain pop2, stronger effect = lower value",1.02
same,normalized growth,"S. cerevisiae deletion strains, locus YOL006C, strain TOP1, stronger effect = lower value",1.1
same,normalized growth,"S. cerevisiae deletion strains, locus YOL012C, strain htz1",0.859
same,normalized growth,"S. cerevisiae deletion strains, locus YOL147C, strain pex11, stronger effect = lower value",1
same,normalized growth,"S. cerevisiae deletion strains, locus YOR061W, strain CKA2, stronger effect = lower value",1.02
same,normalized growth,"S. cerevisiae deletion strains, locus YOR069W, strain VPS5, stronger effect = lower value",1.01
same,normalized growth,"S. cerevisiae deletion strains, locus YOR136W, strain idh2, stronger effect = lower value",1.02
same,normalized growth,"S. cerevisiae deletion strains, locus YOR144C, strain elg1, stronger effect = lower value",1.02
same,normalized growth,"S. cerevisiae deletion strains, locus YOR184W, strain ser1, stronger effect = lower value",1.03
same,normalized growth,"S. cerevisiae deletion strains, locus YOR316C, strain cot1, stronger effect = lower value",1.02
same,normalized growth,[7],1.03
same,normalized growth,[8],1.01
same,normalized growth,"S. cerevisiae deletion strains, locus YPR119W, strain clb2, stronger effect = lower value",1
same,normalized growth,"S. cerevisiae deletion strains, locus YPR141C, strain kar3, stronger effect = lower value",1.01
same,normalized growth,"S. cerevisiae deletion strains, locus YPR163C, strain tif3, stronger effect = lower value",1.02
same,normalized growth,"S. cerevisiae deletion strains, locus YPR167C, strain met16, stronger effect = lower value",1.02
same,normalized growth,"S. cerevisiae deletion strains, strain wtn01, stronger effect = lower value",1.01
same,normalized growth,"S. cerevisiae strains, strain wild type, stronger effect = lower value",1

# From PubChem BioAssay AID1159580 (chemical genetic matrix, 2015)
